Compounds without any hit were thinned out: in the full panel of roughly 83,000, 20% have a hit.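 For each line, cells grew in 96-well plates with the test compound present at a single concentration for 48 hours.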 A number with no mark means an inactive call. Activity calls are given as the source filed them. Rule for the calls: active = growth percent below 10; inactive = the rest.
Key:
Assay in all cases: NCI-60 one-dose screen, 48 h (100 = growth as untreated, 0 = no growth, -100 = all killed)
Conditions in all cases: 10 µM unless noted
NCI-H23 lung = system: NCI-H23 lung
NCI-H226 lung = system: NCI-H226 lung
NCI-H322M lung = system: NCI-H322M lung
NCI-H460 lung = system: NCI-H460 lung
NCI-H522 lung = system: NCI-H522 lung
786-0 renal = system: 786-0 renal
COLO 205 colon = system: COLO 205 colon
DU-145 prostate = system: DU-145 prostate
K-562 leukemia = system: K-562 leukemia
MALME-3M melanoma = system: MALME-3M melanoma
MDA-MB-231 breast = system: MDA-MB-231 breast
RXF 393 renal = system: RXF 393 renal
SF-268 CNS = system: SF-268 CNS
SF-295 CNS = system: SF-295 CNS
SF-539 CNS = system: SF-539 CNS
UACC-257 melanoma = system: UACC-257 melanoma
M14 melanoma = system: M14 melanoma
A549/ATCC NSCLC = system: A549/ATCC NSCLC

| Compound | growth (NCI-H23 lung) | growth (NCI-H226 lung) | growth (NCI-H322M lung) | growth (NCI-H460 lung) | growth (NCI-H522 lung) | growth (786-0 renal) | growth (COLO 205 colon) | growth (DU-145 prostate) | growth (K-562 leukemia) | growth (MALME-3M melanoma) | growth (MDA-MB-231 breast) | growth (RXF 393 renal) | growth (SF-268 CNS) | growth (SF-295 CNS) | growth (SF-539 CNS) | growth (UACC-257 melanoma) | growth (M14 melanoma) | growth (A549/ATCC NSCLC) |
| --- | --- | --- | --- | --- | --- | --- | --- | --- | --- | --- | --- | --- | --- | --- | --- | --- | --- | --- |
| O=C(O)c1ccccc1Oc1cc(-c2ccco2)nc(OCCN2CCOCC2)n1 | 106% | 97% | 94.6% | 116% | 92.1% | 96.5% | 103% | 113% | 107% | 98.3% | 98.8% | 115% | 114% | 102% | 108% | 108% | 99.1% | – |
| COc1ccc2nc3cc(Cl)ccc3c(NC(=O)CSc3ccc(Cl)cc3)c2c1 | -90% (active) | -44.4% (active) | -90.1% (active) | -84.4% (active) | -96.5% (active) | -98.2% (active) | -20.1% (active) | -98.3% (active) | -3.86% (active) | -77.1% (active) | -69.3% (active) | -99.1% (active) | -88.9% (active) | -86.2% (active) | -91.9% (active) | -90% (active) | -97.4% (active) | -69.4% (active) |
| O=C(N/N=C\c1cc(Br)ccc1O)c1ccncc1 | 43.5% | 39.9% | 41% | 6.66% (active) | -27.2% (active) | 18.4% | 7.89% (active) | 39.4% | 20.3% | 46.5% | 46.6% | 54.9% | 35.4% | 55.7% | 34.3% | 11.5% | 19.2% | 55.6% |
| COc1cc(CN2CCC(N3CCCC3=O)c3ccccc32)cc(OC)c1OC (stereo unspecified) | 63% | 85.9% | 87.9% | 89.4% | – | 80.4% | 106% | 108% | 46% | 71.9% | 90.4% | 112% | 91.6% | 79.3% | 93.7% | 72.2% | 92.9% | 80.7% |
| O=c1c2cc(Br)cc(Br)c2nc(-c2ccc(Cl)cc2)n1/N=C\c1ccccc1F | 62.9% | 51.2% | 52.5% | 39.1% | – | -34% (active) | 66.3% | 96% | 72.1% | 90.4% | 55.1% | 72.9% | 73.3% | 29.8% | 81.9% | 89.9% | 81.8% | 57.1% |
| NC(N)=N/N=C/c1ccc(Cl)cc1 | 99.7% | 80.1% | 105% | 53.6% | 79.9% | 97.1% | 77.6% | 73.8% | 14% | 88.3% | 97.5% | 89.3% | 68.5% | 81.9% | 99.1% | 80.7% | 66.2% | 92.1% |
| COc1ccc(C(=O)OC2C(OC3C(O)COC(O[C@H]4C[C@H]5[C@@H]6CC=C7C[C@@H](O)CC[C@]7(C)[C@H]6CC[C@]5(C)[C@H]4[C@H](C)C(=O)CCC(C)C)C3OC(C)=O)OCC(O)C2O)cc1 (stereo partly specified) | 2.95% (active) | -14% (active) | 36.9% | -20.3% (active) | -65.7% (active) | -41.2% (active) | -64.3% (active) | 28.5% | -50.3% (active) | -12.7% (active) | 10.6% | -71.9% (active) | -12.6% (active) | -64.5% (active) | -69.8% (active) | -60.3% (active) | -69.3% (active) | – |
| c1cc(C2CCCCC2)ccc1-c1cnc2nonc2n1 | 38.7% | 47.5% | 50.1% | 14.4% | -2.99% (active) | 13.5% | 2.48% (active) | 13.8% | 5.7% (active) | 48.8% | 18.6% | -3.18% (active) | 32% | 28.3% | 0.0756% (active) | 42.6% | -16.7% (active) | 34.6% |
| COC1(OC)C2(Cl)CCC1(Cl)C(Cl)=C2Cl | 99.4% | 98.2% | 100% | 106% | 97% | 102% | 128% | 108% | 110% | 99.4% | 106% | 107% | 106% | 105% | 101% | 93.2% | 96.9% | 95.6% |
| COc1cc(NC(=O)CSc2nc3ccc(Cl)cc3c(=O)n2-c2ccccc2)cc(OC)c1OC | 102% | 91.2% | 99.8% | 98.2% | 84.8% | 92.1% | 116% | 102% | – | 88% | 77.8% | 95% | 90.9% | 87.5% | 93.9% | 102% | 94% | 89% |
| Cc1c(C(=O)Nc2ccccc2F)sc2c(=O)[nH]cnc12 | 94% | 102% | 94.1% | 51.6% | 66.6% | 98.4% | 97.8% | 112% | 47.4% | 88.3% | 86.2% | 107% | 106% | 85.4% | 109% | 88.7% | 75.1% | 88.3% |
| Cc1c(C(N)=O)sc2ncn(CC(=O)NN=C3CCCCC3)c(=O)c12 | 111% | 96.7% | 116% | 115% | 83.8% | 105% | 129% | 111% | 103% | 136% | 103% | 83.5% | 108% | 98.6% | 105% | 165% | 105% | 111% |
| Nc1ccc(C2=NNC(=O)Cc3cc4c(cc32)OCCO4)cc1Cl | 20.9% | 68.5% | 61.1% | 10.6% | 11% | 54.3% | 26.9% | 67.5% | – | 40.9% | 61.4% | 49.9% | 59.7% | 15.9% | 49.4% | 72.7% | 16.8% | 40.3% |
| O=c1c2cc(Br)cc(Br)c2nc(-c2ccc(Cl)cc2)n1/N=C/c1cccc(F)c1 | 53.6% | 40.9% | 49.3% | 40.1% | 38.9% | 9.97% (active) | 54.3% | 91.4% | 63.2% | 63.3% | 46.1% | 47.2% | 70.4% | 41% | 64.4% | 93% | 67.5% | 48.6% |
| c1ccc(CCn2cccc2)nc1 | 106% | 107% | 122% | 123% | 106% | 103% | 94.8% | 104% | 98.6% | 114% | 94.9% | 116% | 96.5% | 114% | 106% | 108% | 106% | 109% |
| COc1cc(CN(c2ccc(C)cc2)C2OC(=O)c3ccccc32)cc(OC)c1OC (stereo unspecified) | 29% | 20.1% | 60.2% | 18.4% | 31.7% | 28.9% | -45.5% (active) | 25% | – | 63.4% | 64.6% | 22.3% | 34.1% | 16.8% | 5.91% (active) | 94.2% | -10% (active) | 30.5% |

Source: PubChem BioAssay (NCI)
